Several values for one entry are separate records, joined by “and”; a condition that tells them apart may be missing. Identical values can stand only once. Inconclusive results are not listed. A number with no mark means an inactive call. Activity calls are given as the source filed them. Calls follow the shape of the dose curve; as a rule, active = well fitted curve in the direction sought with a large enough effect; inconclusive = small, poorly fitted or top-dose-only effect, or another doubt; inactive = no such curve, though single readings can be large; an effect the other way counts as inactive or inconclusive. Numbered stars: 1 amine (or outer) side, 2 acyl side, 3 side chain; on linkers, the order of the positions; unused ones are H or OH. Bridge positions count the residues as written; N and C are the ends. Square brackets hold non-standard residues; d marks the D form. Peptide text beside a SMILES is read from it. I, II: the chains in the order shown. Actinocin(9to1) = Cc1c2oc3c(C)ccc(C(=O)[*:1])c3nc-2c(C(=O)[*:2])c(N)c1=O; NMeV = CN[C@H](C(=O)O)C(C)C; Sar = CNCC(=O)O
test: Primary qHTS for inhibitors of nuclear receptor binding SET domain protein 2 (NSD2) in an isogenic RCH-ACV NSD2 p.E1099K mutant (9B) (AID 1645876); conditions: RCH-ACV NSD2 E1099K (9B) viability, CellTiter-Glo, 72 h; series mostly up to 44.9 µM; activity change, negative = viability loss: at the top concentration
% is scaled to controls: 0 for no effect and ±100 for the full control effect; potency is read from the fitted curve at half-maximal effect.
Also: nearly all actives have a fitted effect of over 70% in size.

SMILES | Potency | activity change, negative = viability loss | outcome
C/C=C(/C(=C/C)c1ccc(O)cc1)c1ccc(O)cc1 | 14.8 µM (active) | – | –
CCN1CCCC1=O | – | 0.454% | –
CC[C@@H](CO)NCCN[C@@H](CC)CO | – | 5.4% | –
COc1ccc(C2C(=O)c3ccccc3C2=O)cc1 | – | – | inactive
CCCCCCCCCCCCCCCC[N+](C)(C)CCN(Cc1ccc(OC)cc1)c1ncccn1 | 0.668 µM (active) | – | –
C[n+]1c2cc(N)ccc2cc2ccc(N)cc21 (tested in a mixture with another compound) | 1.5 µM (active) | – | –
CCCCCCCCCCCCCCCCOP(=O)([O-])OCC[N+](C)(C)C | 10.6 µM (active) | – | –
CCCCC1=NC2(CCCC2)C(=O)N1Cc1ccc(-c2ccccc2-c2nn[nH]n2)cc1 | inactive | – | –
NC(=O)c1cc[n+](CC2=C(C(=O)[O-])N3C(=O)[C@@H](NC(=O)Cc4cccs4)[C@H]3SC2)cc1 | – | -7.85% | –
O=C(Nc1ccc(Oc2ccc(Cl)cc2)c(Cl)c1)c1cc(I)cc(I)c1O | – | -1.72% | –
COc1cc(OC)cc(OC)c1 | – | 1.4% | –
CC1(C)O[C@@H]2C[C@H]3[C@@H]4CCC5=CC(=O)CC[C@]5(C)[C@@]4(F)[C@@H](O)C[C@]3(C)[C@]2(C(=O)CCl)O1 | – | -38.1% | –
CC(=O)Oc1ccc2c(c1)CC[C@@H]1[C@@H]2CC[C@]2(C)[C@@H](O)CC[C@@H]12 | 13.3 µM (active) | – | –
CC(C)(C)NC(=O)[C@@H]1CN(Cc2cccnc2)CCN1C[C@@H](O)C[C@@H](Cc1ccccc1)C(=O)N[C@H]1c2ccccc2C[C@H]1O | – | – | inactive
NCCC(O)(P(=O)(O)O)P(=O)(O)O | – | – | inactive
CNC(=O)CN(CCN(CCN(CC(=O)[O-])CC(=O)NC)CC(=O)[O-])CC(=O)[O-].O.[Gd+3] | – | – | inactive
CCCCc1nc(Cl)c(CO)n1Cc1ccc(-c2ccccc2-c2nn[nH]n2)cc1 | – | – | inactive
CC(C)(C)CC(C)(C)c1ccc(OCCOCC[N+](C)(C)Cc2ccccc2)cc1 | 1.19 µM (active) and 1.83 µM (active) | – | –

SMILES | Potency | activity change, negative = viability loss | outcome
c1ccc(-c2ccc(C(c3ccccc3)n3ccnc3)cc2)cc1 (stereo not given) | 21.1 µM (active) | – | –
COc1ccc(/C=C/C(=O)c2ccc(OC)cc2OC)cc1 | 11.9 µM (active) | – | –
COc1cccc2c1C(=O)c1c(O)c3c(c(O)c1C2=O)C[C@@](O)(C(C)=O)C[C@@H]3O[C@H]1C[C@H](N)[C@H](O)[C@H](C)O1 | 2.7 nM (active) and 18.6 nM (active) | – | –
Cc1c2oc3c(C)ccc(C(=O)N[C@@H]4C(=O)N[C@H](C(C)C)C(=O)N5CCC[C@H]5C(=O)N(C)CC(=O)N(C)[C@@H](C(C)C)C(=O)O[C@@H]4C)c3nc-2c(C(=O)N[C@@H]2C(=O)N[C@H](C(C)C)C(=O)N3CCC[C@H]3C(=O)N(C)CC(=O)N(C)[C@@H](C(C)C)C(=O)O[C@@H]2C)c(N)c1=O (I: T[dV]P[Sar][NMeV] / II: T[dV]P[Sar][NMeV]; ester I:1-I:C, II:1-II:C; linker I:N-II:N via Actinocin(9to1)) | – | -97.9% | –
CC1(C)O[C@@H]2[C@@H](CO[C@@]3(COS(N)(=O)=O)OC(C)(C)O[C@@H]23)O1 | – | 3.34% | –
CCN1CCN(c2cc3c(cc2F)c(=O)c(C(=O)O)cn3C2CC2)CC1 | – | -11.4% | –
O=C(CCN1CCC(c2ccccc2)C1)c1ccc2c(c1)OCCO2 (stereo not given) | 2.37 µM (active) | – | –
NC(=NCCCCCCN=C(N)/N=C(\N)Nc1ccc(Cl)cc1)/N=C(\N)Nc1ccc(Cl)cc1 | 2.99 µM (active) and 3.65 µM (active) | – | –
CC(O)(P(=O)(O)O)P(=O)(O)O | – | 6.57% | –
CC1=C(C(=O)OC(C)C)C(c2cccc([N+](=O)[O-])c2)C(C(=O)OC2CN(C(c3ccccc3)c3ccccc3)C2)=C(N)N1 (stereo not given) | – | 5.57% | –
O=C(N/N=C/c1ccccc1O)c1ccncc1 | 6.68 µM (active) | – | –
Cc1ncc(CSSCc2cnc(C)c(O)c2CO)c(CO)c1O | – | -5.05% | –
c1ccc(CNCCNCc2ccccc2)cc1 | – | -15% | –
Cc1cc(O)c(C(C)C)cc1Cl | – | 7.84% | –
C=C1C(=C/C=C2\CCC[C@]3(C)[C@@H]([C@H](C)/C=C/[C@@H](O)C4CC4)CC[C@@H]23)C[C@@H](O)C[C@@H]1O | 15 µM (active) | – | –
O=c1ccc2ccccc2o1 | – | – | inactive
NCCCC[C@H](N[C@@H](CCc1ccccc1)C(=O)O)C(=O)N1CCC[C@H]1C(=O)O | – | – | inactive

test: Primary qHTS for inhibitors of nuclear receptor binding SET domain protein 2 (NSD2) in an RCH-ACV wild type WT cells (2C) (AID 1645877); conditions: RCH-ACV (leukaemia line) NSD2 WT (2C) viability, CellTiter-Glo, 72 h; series mostly up to 44.9 µM; activity change, negative = cell killing: at the top concentration

SMILES | Potency | outcome | activity change, negative = cell killing
C/C=C(/C(=C/C)c1ccc(O)cc1)c1ccc(O)cc1 | 10.5 µM (active) | – | –
CCN1CCCC1=O | – | inactive | –
CC[C@@H](CO)NCCN[C@@H](CC)CO | – | – | -0.951%
COc1ccc(C2C(=O)c3ccccc3C2=O)cc1 | – | – | 7.02%
CCCCCCCCCCCCCCCC[N+](C)(C)CCN(Cc1ccc(OC)cc1)c1ncccn1 | 0.75 µM (active) | – | –
C[n+]1c2cc(N)ccc2cc2ccc(N)cc21 (tested in a mixture with another compound) | 1.19 µM (active) | – | –
CCCCCCCCCCCCCCCCOP(=O)([O-])OCC[N+](C)(C)C | 11.9 µM (active) | – | –
CCCCC1=NC2(CCCC2)C(=O)N1Cc1ccc(-c2ccccc2-c2nn[nH]n2)cc1 | inactive | – | –
NC(=O)c1cc[n+](CC2=C(C(=O)[O-])N3C(=O)[C@@H](NC(=O)Cc4cccs4)[C@H]3SC2)cc1 | – | – | -11.2%
O=C(Nc1ccc(Oc2ccc(Cl)cc2)c(Cl)c1)c1cc(I)cc(I)c1O | – | – | -14.6%
COc1cc(OC)cc(OC)c1 | – | inactive | –
CC1(C)O[C@@H]2C[C@H]3[C@@H]4CCC5=CC(=O)CC[C@]5(C)[C@@]4(F)[C@@H](O)C[C@]3(C)[C@]2(C(=O)CCl)O1 | – | – | -72.8%
CC(=O)Oc1ccc2c(c1)CC[C@@H]1[C@@H]2CC[C@]2(C)[C@@H](O)CC[C@@H]12 | 8.41 µM (active) | – | –
CC(C)(C)NC(=O)[C@@H]1CN(Cc2cccnc2)CCN1C[C@@H](O)C[C@@H](Cc1ccccc1)C(=O)N[C@H]1c2ccccc2C[C@H]1O | – | inactive | –
NCCC(O)(P(=O)(O)O)P(=O)(O)O | – | inactive | –
CNC(=O)CN(CCN(CCN(CC(=O)[O-])CC(=O)NC)CC(=O)[O-])CC(=O)[O-].O.[Gd+3] | – | inactive | –
CCCCc1nc(Cl)c(CO)n1Cc1ccc(-c2ccccc2-c2nn[nH]n2)cc1 | – | – | -8.12%
CC(C)(C)CC(C)(C)c1ccc(OCCOCC[N+](C)(C)Cc2ccccc2)cc1 | 944 nM (active) and 1.63 µM (active) | – | –

SMILES | Potency | outcome | activity change, negative = cell killing
c1ccc(-c2ccc(C(c3ccccc3)n3ccnc3)cc2)cc1 (stereo not given) | 13.3 µM (active) | – | –
COc1ccc(/C=C/C(=O)c2ccc(OC)cc2OC)cc1 | 10.6 µM (active) | – | –
COc1cccc2c1C(=O)c1c(O)c3c(c(O)c1C2=O)C[C@@](O)(C(C)=O)C[C@@H]3O[C@H]1C[C@H](N)[C@H](O)[C@H](C)O1 | 0.0024 µM (active) | – | –
Cc1c2oc3c(C)ccc(C(=O)N[C@@H]4C(=O)N[C@H](C(C)C)C(=O)N5CCC[C@H]5C(=O)N(C)CC(=O)N(C)[C@@H](C(C)C)C(=O)O[C@@H]4C)c3nc-2c(C(=O)N[C@@H]2C(=O)N[C@H](C(C)C)C(=O)N3CCC[C@H]3C(=O)N(C)CC(=O)N(C)[C@@H](C(C)C)C(=O)O[C@@H]2C)c(N)c1=O (I: T[dV]P[Sar][NMeV] / II: T[dV]P[Sar][NMeV]; ester I:1-I:C, II:1-II:C; linker I:N-II:N via Actinocin(9to1)) | – | – | -97.7%
CC1(C)O[C@@H]2[C@@H](CO[C@@]3(COS(N)(=O)=O)OC(C)(C)O[C@@H]23)O1 | – | inactive | –
CCN1CCN(c2cc3c(cc2F)c(=O)c(C(=O)O)cn3C2CC2)CC1 | – | inactive | –
O=C(CCN1CCC(c2ccccc2)C1)c1ccc2c(c1)OCCO2 (stereo not given) | 2.99 µM (active) | – | –
NC(=NCCCCCCN=C(N)/N=C(\N)Nc1ccc(Cl)cc1)/N=C(\N)Nc1ccc(Cl)cc1 | 5.96 µM (active) and 3.65 µM (active) | – | –
CC(O)(P(=O)(O)O)P(=O)(O)O | – | – | 9.55%
CC1=C(C(=O)OC(C)C)C(c2cccc([N+](=O)[O-])c2)C(C(=O)OC2CN(C(c3ccccc3)c3ccccc3)C2)=C(N)N1 (stereo not given) | – | – | -9.52%
O=C(N/N=C/c1ccccc1O)c1ccncc1 | 23.7 µM (active) | – | –
Cc1ncc(CSSCc2cnc(C)c(O)c2CO)c(CO)c1O | – | – | -7.74%
c1ccc(CNCCNCc2ccccc2)cc1 | – | – | -10.2%
Cc1cc(O)c(C(C)C)cc1Cl | – | – | 6.02%
C=C1C(=C/C=C2\CCC[C@]3(C)[C@@H]([C@H](C)/C=C/[C@@H](O)C4CC4)CC[C@@H]23)C[C@@H](O)C[C@@H]1O | 16.8 µM (active) | – | –
O=c1ccc2ccccc2o1 | – | – | 7.2%
NCCCC[C@H](N[C@@H](CCc1ccccc1)C(=O)O)C(=O)N1CCC[C@H]1C(=O)O | – | – | 4.34%
